19 compounds from PubChem BioAssay (NCI) can be followed below.

“And” between values parts separate entries of the source, which are not always exact repeats. Equal values may be shown once. About 83,000 compounds went through this panel and 20% of them were active in at least one assay; those are over-represented in the sample as a whole.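 Assay: single dose, 48 h. Readout: percent growth (0 = no net growth; negative = cell death). Active: <10.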 The source made the active and inactive calls.

What all share (assay): NCI-60 one-dose screen, 48 h (100 = growth as untreated, 0 = no growth, -100 = all killed)
One assay concerns EKVX NSCLC. To be noted: 10 µM.
The test system of a further assay is SN12C renal. As to conditions: 10 µM.
The test system of a further assay is TK-10 renal.
The subject of the next assay is ACHN renal. As to conditions: 10 µM.
Another assay has as its system CAKI-1 renal. As to conditions: 10 µM.
The next assay deals with A498 renal. As to conditions: 10 µM.
Another assay deals with CCRF-CEM leukemia. To be noted: 10 µM.
For the next assay, the system named is MOLT-4 leukemia. As to conditions: 10 µM.
In the next assay the test system is UO-31 renal. As to conditions: 10 µM.

Consider `O=C1C=CC(=CC=C2C=CN(CCCCCCCCCCCO)C=C2)C=C1`, for which the growth in the assay with EKVX NSCLC is 26.3% (inactive); in the assay on SN12C renal, 10.4% (inactive); in the assay with TK-10 renal (10 µM) it was 58.8% (inactive); in the assay with ACHN renal it was 90.9% (inactive); in the assay on CAKI-1 renal, 90.4% (inactive); in the assay on A498 renal it was 95.1% (inactive). In addition, the results for the growth with CCRF-CEM leukemia and with MOLT-4 leukemia were 29.5% (inactive) and 41.9% (inactive), respectively.
As to `O=C1C=C(O)c2ccccc2C1=O.[Ag]`, the growth with SN12C renal was 103% (inactive); in the assay with UO-31 renal it was 82.9% (inactive); with TK-10 renal (10 µM), 157% (inactive); in the assay on ACHN renal it was 95.2% (inactive); in the assay with CAKI-1 renal it was 94.4% (inactive); in the assay with A498 renal, 93.3% (inactive). In addition, the figures for the growth with CCRF-CEM leukemia and in the assay with MOLT-4 leukemia were 101% (inactive) and 105% (inactive), respectively.
Regarding `CCC(C)(C)c1cc(O)c(C(C)(C)CC)cc1O`, the growth in the assay on EKVX NSCLC is 43.4% (inactive); in the assay on SN12C renal it was 36.5% (inactive); in the assay with TK-10 renal (10 µM), 63.2% (inactive); in the assay on ACHN renal it was 43.4% (inactive); with CAKI-1 renal, 41.4% (inactive); with A498 renal it was 50.1% (inactive). The growth in the assay on MOLT-4 leukemia is 24.7% (inactive).
As to `COc1ccc(CC(=O)c2ccc(O)cc2O)cc1`, the growth in the assay with EKVX NSCLC was 104% (inactive); in the assay on SN12C renal, 123% (inactive); in the assay on UO-31 renal it was 98.5% (inactive); in the assay on TK-10 renal (10 µM) it was 122% (inactive); with ACHN renal it was 118% (inactive); in the assay on A498 renal it was 128% (inactive). For the same compound, in the assay with CCRF-CEM leukemia, the growth is 104% (inactive).
`NNc1ccc2ccccc2c1`: the growth in the assay on EKVX NSCLC is 76.7% (inactive) and 93% (inactive); in the assay on SN12C renal, 94.7% (inactive) and 102% (inactive); with UO-31 renal, 52.5% (inactive) and 68.7% (inactive); in the assay on TK-10 renal (10 µM), 109% (inactive) and 120% (inactive); with ACHN renal, 81.6% (inactive) and 98.7% (inactive); in the assay with CAKI-1 renal it was 84.6% (inactive) and 95.5% (inactive). For the same compound, the growth in the assay on A498 renal is 88.5% (inactive); with CCRF-CEM leukemia, 84.1% (inactive) and 114% (inactive); in the assay with MOLT-4 leukemia it was 94.3% (inactive) and 109% (inactive).
As for `Clc1ccc(/C=C/c2ccccn2)c(Cl)c1`, the growth with EKVX NSCLC is 58.9% (inactive); in the assay on SN12C renal, 94.4% (inactive); in the assay on UO-31 renal it was 59.6% (inactive); in the assay on TK-10 renal (10 µM), 98% (inactive); with ACHN renal it was 104% (inactive); in the assay with CAKI-1 renal, 72.7% (inactive). Also, in the assay with MOLT-4 leukemia, the growth was 79.5% (inactive).
Take `COC(=O)C1C(O)C(C)C(O)C(C)C=C(C)C2=C3C(=C(C)C(=O)c4c(O)c(c(C)c(OC(C)=O)c43)NC(=O)C(C)=C/C=C\C(C)C(O)C(C)C1O)OCO2` (centres undefined): the growth is 119% (inactive) in the assay with EKVX NSCLC; 99.8% (inactive) in the assay on SN12C renal; 89.3% (inactive) in the assay with UO-31 renal; 118% (inactive) with TK-10 renal (10 µM); 104% (inactive) in the assay with ACHN renal; 133% (inactive) in the assay on CAKI-1 renal. Also, the growth in the assay with A498 renal is 123% (inactive); in the assay with CCRF-CEM leukemia it was 103% (inactive); with MOLT-4 leukemia, 153% (inactive).
`CSC1SCC2C(=O)N(C)C(C(C)C)C(=O)OCC(NC(=O)c3cnc4ccccc4n3)C(=O)NC(C)C(=O)N(C)C1C(=O)N(C)C(C(C)C)C(=O)OCC(NC(=O)c1cnc3ccccc3n1)C(=O)NC(C)C(=O)N2C` (centres undefined): the growth in the assay with EKVX NSCLC is -8.18% (active); in the assay on SN12C renal it was 8.11% (active); with UO-31 renal, 13.4% (inactive); in the assay with TK-10 renal (10 µM) it was 20.1% (inactive); in the assay with ACHN renal, 2.44% (active); with CAKI-1 renal, -13% (active). For the same compound, the growth in the assay with A498 renal is -76.6% (active); in the assay with CCRF-CEM leukemia, -25.7% (active); with MOLT-4 leukemia it was -33.8% (active).
With `CCCCCCCCCCCCCCCCCCOCC(COP(=O)([O-])OCC[N+](C)(C)C)OC` (centres undefined), the growth with EKVX NSCLC is 119% (inactive); in the assay on SN12C renal, 89.7% (inactive); in the assay with UO-31 renal it was 94.9% (inactive); in the assay with TK-10 renal (10 µM), 64% (inactive); in the assay with ACHN renal, 93.7% (inactive); with CAKI-1 renal, 69% (inactive). Besides, the growth in the assay on CCRF-CEM leukemia is 63.9% (inactive); in the assay on MOLT-4 leukemia, 89.4% (inactive).
As for `CN(C)C(=S)SC(=S)N(C)C`, the growth in the assay on SN12C renal is 101% (inactive) and 103% (inactive); in the assay with UO-31 renal, 91.2% (inactive) and 79.1% (inactive); in the assay with TK-10 renal (10 µM), 113% (inactive) and 112% (inactive); in the assay with ACHN renal, 101% (inactive) and 107% (inactive); in the assay on CAKI-1 renal, 104% (inactive) and 103% (inactive); in the assay on A498 renal, 94.7% (inactive). The growth in the assay on CCRF-CEM leukemia was 80.6% (inactive) and 71.3% (inactive); in the assay on MOLT-4 leukemia, 92.4% (inactive) and 85% (inactive).
For the compound `Cc1cc(NS(=O)(=O)c2ccc(N=Nc3cc(N=Nc4ccc(S(=O)(=O)Nc5cc(C)nc(C)n5)cc4)c4c(NC(=O)C(Cl)Cl)cccc4c3OC(=O)C(Cl)Cl)cc2)nc(C)n1` (tested in a mixture with another compound), the growth with SN12C renal is 100% (inactive) and 101% (inactive); in the assay on UO-31 renal it was 68.9% (inactive) and 72.2% (inactive); with TK-10 renal (10 µM), 148% (inactive) and 150% (inactive); in the assay with ACHN renal it was 89.5% (inactive) and 94.4% (inactive); in the assay with CAKI-1 renal, 96.7% (inactive) and 88.6% (inactive); in the assay with A498 renal it was 116% (inactive) and 101% (inactive). The growth in the assay with CCRF-CEM leukemia was 95.3% (inactive) and 99.6% (inactive); in the assay with MOLT-4 leukemia, 102% (inactive) and 105% (inactive).
Turning to `CC(C)C1=C(O)C2=C(C(=O)C1=O)C1(C)CCCC(C)(C)C1CC2O` (centres undefined), in the assay with TK-10 renal (100 µM), the growth was 18.6% (inactive) and -89% (active).
As for `Nc1c2ccccc2nc2ccccc12`, the growth in the assay on EKVX NSCLC is -24.1% (active) and 43.9% (inactive) and 57.3% (inactive); in the assay with SN12C renal, 12% (inactive) and 33.2% (inactive) and 33.5% (inactive); in the assay with UO-31 renal, 12.8% (inactive) and 11.1% (inactive) and 14.2% (inactive); in the assay on TK-10 renal (10 µM), -13.4% (active) and 48.2% (inactive); with ACHN renal it was 16.9% (inactive) and 25.5% (inactive); in the assay on CAKI-1 renal, -37.7% (active) and 19.8% (inactive) and 21.5% (inactive). The growth with A498 renal was -0.261% (active) and 37.5% (inactive) and 18.3% (inactive); in the assay with CCRF-CEM leukemia it was 35.3% (inactive) and 20.5% (inactive) and 50.7% (inactive); with MOLT-4 leukemia, 8.47% (active) and 10.2% (inactive) and 12.6% (inactive).
On to `CC[N+](CC)=c1ccc2nc3c(cc(N)c4ccccc43)oc-2c1`, for which the growth in the assay on EKVX NSCLC is -66.6% (active); in the assay on SN12C renal, -40.8% (active); with UO-31 renal it was -56.7% (active); in the assay on TK-10 renal (10 µM), -74.2% (active); in the assay with ACHN renal it was -77.6% (active); with CAKI-1 renal, -79% (active). The growth in the assay with A498 renal was -76.4% (active); in the assay with CCRF-CEM leukemia, 19.8% (inactive); in the assay with MOLT-4 leukemia, -44.4% (active).
Turning to `CCCC1CCC(=C2C(=O)CCC2=O)O1` (centres undefined), the growth in the assay with EKVX NSCLC is 86.2% (inactive) and 101% (inactive); in the assay on SN12C renal, 90.5% (inactive) and 101% (inactive); with UO-31 renal, 84.8% (inactive) and 96.3% (inactive); in the assay with TK-10 renal (10 µM), 98.2% (inactive) and 118% (inactive); in the assay on ACHN renal, 95.7% (inactive) and 96.2% (inactive); in the assay with CAKI-1 renal it was 93.9% (inactive) and 90.5% (inactive). The growth was 108% (inactive) and 105% (inactive) in the assay on A498 renal; 123% (inactive) and 99.8% (inactive) in the assay on CCRF-CEM leukemia; 134% (inactive) and 120% (inactive) in the assay with MOLT-4 leukemia.
As for `CS(=O)(=O)OC1CC(n2ccc(=O)[nH]c2=O)OC1COC(c1ccccc1)(c1ccccc1)c1ccccc1` (centres undefined), the growth in the assay on SN12C renal was 103% (inactive); in the assay on UO-31 renal it was 81.5% (inactive); in the assay with TK-10 renal (10 µM), 105% (inactive); in the assay on ACHN renal, 103% (inactive); in the assay with CAKI-1 renal, 103% (inactive); with A498 renal, 107% (inactive).
On to `CC(=O)OCC(OC(C)=O)C(OC(C)=O)C(OC(C)=O)C(OC(C)=O)C(/C=N/Nc1ccccc1)=N/Nc1ccccc1` (centres undefined), for which the growth with EKVX NSCLC is 60% (inactive); in the assay with SN12C renal, 78.7% (inactive); in the assay on UO-31 renal it was 48.6% (inactive); in the assay on TK-10 renal (10 µM), 91.2% (inactive); with ACHN renal, 56.2% (inactive); in the assay on CAKI-1 renal, 72.6% (inactive). In addition, the figures for the growth in the assay on A498 renal, in the assay on CCRF-CEM leukemia and in the assay with MOLT-4 leukemia were 83.4% (inactive), 17.5% (inactive) and 30.6% (inactive), respectively.
With `C[n+]1c2cc(N)ccc2cc2ccc(N)cc21`, the growth in the assay with EKVX NSCLC was -23.9% (active) and 5.67% (active) and -26.5% (active); with ACHN renal, 6.76% (active) [middle of 4 runs]; in the assay on CAKI-1 renal it was -22.5% (active) and 9.14% (active); in the assay with CCRF-CEM leukemia, 17.7% (inactive) [middle of 4 runs]; in the assay with MOLT-4 leukemia it was 9.49% (active) [middle of 4 runs].
In the case of `NNc1c2ccccc2nc2ccccc12`, the growth was 58.3% (inactive) in the assay on EKVX NSCLC; 52.2% (inactive) in the assay with SN12C renal; 61.4% (inactive) in the assay on UO-31 renal; 45.4% (inactive) in the assay on TK-10 renal (10 µM); 46.7% (inactive) in the assay on ACHN renal; 49.3% (inactive) in the assay with A498 renal. Further, the results for the growth with CCRF-CEM leukemia and in the assay on MOLT-4 leukemia were 37.7% (inactive) and 29% (inactive), respectively.
